The record followed here is ChEMBL document CHEMBL4513216, “Probing the Open Global Health Chemical Diversity Library for Multistage-Active Starting Points for Next-Generation Antimalarials” (ACS Infect Dis, 2020).

SMILES strings stand for the structures. About 2,100 (3.2%) of roughly 65,000 compounds showed an effect of 50% or more. The median lay at about -52%. Only a selection was taken, and strong results are over-represented in it overall.

In this experiment the test system is Plasmodium falciparum. Put plainly: Screen against P. falciparum Asexual Blood Stage (ABS), at 5uM. As to conditions: tested at 5 uM. The experiment is classed as functional, Dd2.
`CCc1nc(NCCc2c(C)nn(CC)c2C)c2cnn(C)c2n1`: the INHIBITION was -95.2%.

With `CC(C)N(C)[C@@H]1CCN(S(C)(=O)=O)[C@H]1Cc1ccccc1`, the INHIBITION stood at 54.9%.

For `Clc1ccc(CN(CCN2CCOCC2)Cc2cccnc2)cc1Cl`, the INHIBITION amounted to 53.8%.

Turning to `CC(C)c1noc(CN(Cc2ccccc2)C2CC2)n1`, the INHIBITION is -119%.

Take `CCN1CCC(CNC(=O)C2(c3cccc(C)c3)CC2)C1` (stereo not drawn): the INHIBITION is reported as 0.0435%.

Take `CC(C)(C)n1nnnc1CN(Cc1ccccc1)Cc1ccc(Cl)cc1`: the INHIBITION stood at 67.5%.

`COc1ccc(C2CCCN2C(=O)NCCn2ccnc2)cc1` (stereo not drawn): the INHIBITION is on record as 59.1%.

Take `CCC1CN(C)c2ccccc2CN1C(=O)Nc1cccc(F)c1` (stereo not drawn): the INHIBITION is listed as -107%.

As for `O=C(NCCN1CCCCC1)c1ccn(-c2ccc(F)cc2)n1`, the INHIBITION is given as 46.1%.

Turning to `Cc1ccc(C(CNCc2cccc3c2OCO3)N2CCOCC2)o1` (stereo not drawn), the INHIBITION came to 65.7%.

Consider `O=C(C(CNCc1cccc(O)c1)c1ccccc1)N1CCOCC1` (stereo not drawn), for which the INHIBITION is on record as -52.6%.

For the molecule `c1cc(CN2C[C@H](OCC3CCOCC3)[C@H]3COC[C@H]32)co1`, the INHIBITION turned out to be -93%.

`O=C1NCC2(CCCN(Cc3ccccc3F)C2)Oc2ccccc21` (stereo not drawn): the INHIBITION is reported as -20.4%.

For the molecule `CCN(CC)C(=O)CCc1nc(-c2cnn3c(C)cc(C)nc23)no1`, the INHIBITION is -59.8%.

Take `CC(C)Cc1ncc2c(n1)CN(c1nc3ccccc3cc1CO)C2`: the INHIBITION is -50%.

Regarding `CN1CCN(Cc2ccccc2CNC(=O)c2ccc(Br)cc2)CC1`, the INHIBITION is 46.2%.

For the molecule `CCCc1nc(C[S+]([O-])Cc2cn3cccc(C)c3n2)no1` (stereo not drawn), the INHIBITION is recorded as -22%.

As to `CC(=O)N1CCC(c2ccnc(Nc3cncnc3)n2)CC1`, the INHIBITION is on record as -18.6%.

As for `COc1ccc2c(c1)C(=O)NC1(CC2)CCN(Cc2ccccc2)C1` (stereo not drawn), the INHIBITION is listed as 64.7%.

For the molecule `C[C@]1(O)CN(CCC(N)=O)CC[C@@H]1Oc1cccc(F)c1`, the INHIBITION is -39.3%.

Take `Cc1n[nH]c(C)c1C1COCCN1C(=O)c1ccccc1` (stereo not drawn): the INHIBITION is on record as -119%.

Turning to `CCOc1ccc(N(C)Cc2nnc(C3CC3)o2)cc1`, the INHIBITION came to 61.5%.

For the molecule `Cc1ccc(CN2CC[C@@H]3OCCN(Cc4ccncc4)[C@H]3CC2)s1`, the INHIBITION is listed as 34.9%.

Consider `COc1ccc(-c2cc(N)ccn2)c(OC)c1OC`, for which the INHIBITION is on record as -9.16%.

`CCC(CC)C(=O)NCC1(NC(C)c2ccccc2)CCOCC1` (stereo not drawn): the INHIBITION is given as -6.09%.

With `Clc1ccc(N2CCC(C3CCN(Cc4cccnc4)CC3)C2)nc1` (stereo not drawn), the INHIBITION was 12.7%.

In the case of `CNC(=O)CN1CCCC(Cc2ccccc2OC)C1` (stereo not drawn), the INHIBITION worked out at 61.9%.

As to `N#Cc1cc(C#N)c(SCC(=O)NCc2ccc(F)cc2)nc1N`, the INHIBITION came to -74.4%.

Take `O=C(c1ccc(S(=O)(=O)NCCc2ccncc2)cc1)N1CCCC1`: the INHIBITION is listed as -36.5%.

For the molecule `O=C1CCCCN1Cc1cccc(OC(F)F)c1`, the INHIBITION is reported as -103%.

In the case of `COc1c(CNC2CCc3c(F)cccc32)c(C)nn1C` (stereo not drawn), the INHIBITION was -21.6%.

As for `O=S(=O)(NCC1(O)CCOc2ccccc21)c1ccc(Cl)s1` (stereo not drawn), the INHIBITION was -88.4%.

With `CCc1ccccc1N1CC(c2nnc(N)s2)CC1=O` (stereo not drawn), the INHIBITION is recorded as -94.9%.

For the molecule `Cc1cccc(N2CCOCC3(C2)CN(c2cncnc2)C(=O)CO3)n1` (stereo not drawn), the INHIBITION is on record as -66.1%.

As to `O=C1NC(c2cccnc2)=NC12CCN(CCCc1ccccc1)CC2`, the INHIBITION is given as -84.2%.

Turning to `COc1cccc(CN2C[C@H]3CCNCC[C@H]3S2(=O)=O)c1`, the INHIBITION is given as 17.1%.

With `COCCN(C/C=C/c1ccccc1)Cc1nccs1`, the INHIBITION was -7.08%.

For `OC1(CNCc2ccc(F)c(C(F)(F)F)c2)CCOC1` (stereo not drawn), the INHIBITION is given as -1.68%.

`CCOCCCNC(=O)c1ccccc1S(C)(=O)=O`: the INHIBITION is -120%.

For `COCCN(C)C(=O)Nc1ccc2c(ccn2CCOC)c1`, the INHIBITION is reported as -178%.

Consider `Cc1cc(CNC(=O)c2cnoc2C)c(C)o1`, for which the INHIBITION is on record as -78%.

Take `CC(C)CN1C[C@@H]2CN(S(=O)(=O)c3cccs3)C[C@@H]2C1=O`: the INHIBITION was -43.6%.

As for `Cc1csc2c(N3CCC(NCCc4ccnn4C)CC3)ncnc12`, the INHIBITION is on record as -18.8%.

Take `Cc1ccc(CN2CC[C@H]3[C@H](CC(Cn4cccn4)N3C)C2)s1` (stereo partly drawn): the INHIBITION came to 62.7%.

In the case of `CCN1CCN(S(=O)(=O)c2cc(C)c(C)cc2Br)CC1`, the INHIBITION is on record as 28.4%.

Consider `c1ccc(CN2Cc3nccn3CC(Cn3cccn3)C2)nc1` (stereo not drawn), for which the INHIBITION was -16.2%.

For `CN(Cc1ccco1)[C@@H]1CN(Cc2ccco2)[C@@H]2CCCO[C@H]12`, the INHIBITION was 11.7%.

Take `O=C(NC[C@H]1OC[C@@H](NC2CCC2)[C@@H]1O)Nc1ccccc1`: the INHIBITION was -141%.

With `NCCc1nc(N(Cc2cncs2)C2CC2)c2ccccc2n1`, the INHIBITION was -30.2%.

For `Cc1noc(C)c1CN1C[C@@H](N(C)Cc2ccco2)[C@H]2OCCC[C@H]21`, the INHIBITION came to 50.4%.

For `CCS(=O)(=O)NCc1nc(C)cc(N2CCCCC2)n1`, the INHIBITION was -38.7%.

Consider `Cc1ccc(CN2Cc3nnn(C)c3C(COCc3ccccc3)C2)s1` (stereo not drawn), for which the INHIBITION was -43.4%.

For the molecule `COCCCNC1N=C(n2nc(C)cc2C)Nc2sc3c(c21)CCCC3` (stereo not drawn), the INHIBITION is 46.7%.
